G9a inh: qHTS Assay for Inhibitors of Histone Lysine Methyltransferase G9a | hit rate 8.8% among 350,000 | Potency, µM (doses to about 102 µM), usual class: inhibitors | G9a H3K9 monomethylation, AlphaScreen, 2 h | AID 504332, 2011; note: nearly all actives have a fitted effect of over 75% in size
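Signal arises when biotinylated H3K9 peptide, once monomethylated, bridges streptavidin donor and antibody-captured acceptor beads. Enzyme at 20 nM was preincubated 15 min with test compounds; peptide 500 nM and SAM 20 uM then reacted for 2 h.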
BAZ2B inh: qHTS Assay for Inhibitors of BAZ2B; Potency, µM (doses to about 114 µM), most hits filed as inhibitors; AlphaScreen BAZ2B-H3K14Ac peptide displacement; Bromodomain adjacent to zinc finger domain protein 2B (Homo sapiens), Q9UIF8; hit rate 4.4% among 360,000; note: nearly all actives have a fitted effect of over 60% in size
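BAZ2B 50 nM plus b-H3(5-23)K14Ac 50 nM, PBS pH 7.4/0.01% Tween-20, 30 min RT; compound added (max 110 uM), 30 min RT; streptavidin donor/Ni-chelate acceptor beads 10 ug/mL final, 20 min dark; AlphaScreen read.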
HP1b binding inh: HTS for Inhibitors of HP1-beta Chromodomain Interactions with Methylated Histone Tails; Chromobox protein homolog 1 (Homo sapiens), P83916; AlphaScreen HP1-beta / biotin-H3K9me3 peptide binding; Potency, µM (highest dose often 114 µM), most hits filed as inhibitors; hit rate 0.56% among 390,000; AID 540317, 2011; note: nearly all actives have a fitted effect of over 70% in size
Target sequence (P83916 whole entry, looked up): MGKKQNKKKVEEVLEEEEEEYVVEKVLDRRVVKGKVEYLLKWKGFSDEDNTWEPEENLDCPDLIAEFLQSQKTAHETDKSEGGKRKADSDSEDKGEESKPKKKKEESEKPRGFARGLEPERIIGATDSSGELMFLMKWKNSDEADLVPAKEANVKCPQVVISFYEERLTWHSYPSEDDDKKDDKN
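HP1-beta protein (50 nM final) preincubated 30 min at room temperature with biotinylated H3(1-18)K9me3 peptide (50 nM) in PBS pH 7.4, 0.01% Tween-20, then compound added for 30 min. AlphaScreen streptavidin donor/nickel chelate acceptor beads (10 ug/mL final), 30 min dark, luminescence read.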
VDR inh: Inhibitors of the vitamin D receptor (VDR): qHTS. hit rate 0.93% among 400,000. VDR-SRC2-3 peptide fluorescence polarization, 2 h. Potency, µM, usual class: inhibitors. Vitamin D3 receptor (Homo sapiens), P11473. AID 504847, 2011
Target sequence (P11473 whole entry, looked up): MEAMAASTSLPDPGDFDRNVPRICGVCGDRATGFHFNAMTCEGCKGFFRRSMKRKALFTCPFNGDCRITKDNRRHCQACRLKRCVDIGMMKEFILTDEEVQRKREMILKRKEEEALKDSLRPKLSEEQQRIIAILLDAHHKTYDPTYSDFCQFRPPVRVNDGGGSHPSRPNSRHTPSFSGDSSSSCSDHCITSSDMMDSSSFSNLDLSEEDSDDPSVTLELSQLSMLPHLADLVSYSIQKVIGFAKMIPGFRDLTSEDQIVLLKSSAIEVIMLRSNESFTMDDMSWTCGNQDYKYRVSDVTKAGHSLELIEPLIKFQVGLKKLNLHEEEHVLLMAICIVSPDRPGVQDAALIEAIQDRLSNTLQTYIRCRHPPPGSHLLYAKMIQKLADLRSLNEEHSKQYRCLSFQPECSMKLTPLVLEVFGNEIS
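Inhibition of the VDR/SRC2-3 peptide interaction is quantified by fluorescence polarization. Compounds (23 nl, pintool) incubate with the reagents for 2 hours at ambient room temperature.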
PLK1 PBD block: qHTS for Inhibitors of PLK1-PDB (polo-like kinase 1 - polo-box domain): Primary Screen | hit rate 2.8% among 360,000 | Potency, µM, most hits filed as inhibitors | Serine/threonine-protein kinase PLK1 (Homo sapiens), P53350 | Plk1 PBD binding of FITC phosphopeptide, fluorescence polarization; note: series mostly up to about 57 µM; nearly all actives have a fitted effect of over 65% in size
JMJD2A Tudor: qHTS Assay for Inhibitors of JMJD2A-Tudor Domain; Lysine-specific demethylase 4A (Homo sapiens), O75164; AlphaScreen JMJD2A-Tudor / H3K4me3 peptide binding; Potency, µM (highest dose often 114 µM), most hits filed as inhibitors; hit rate 4.4% among 390,000; AID 504339, 2011; note: nearly all actives have a fitted effect of over 50% in size
Each line names hits and unclear results; the compound was inactive in the other large screens. Shown are actives, neighbours in structure and some others; about 11% of the full set was active somewhere. Calls come from the whole dose curve; as a rule, active = well fitted curve in the direction sought with a large enough effect; inconclusive = small, poorly fitted or top-dose-only effect, or another doubt; inactive = no such curve, though single readings can be large; an effect the other way counts as inactive or inconclusive.

O=c1[nH][nH]c2c1C(c1ccc(F)cc1)OC(CCc1ccccc1)C2 (stereo not drawn)	PLK1 PBD block 11µM (no result: G9a inh, BAZ2B inh, HP1b binding inh, VDR inh, JMJD2A Tudor)
COC(=O)CC1C(C)(C)C(=O)C2CC3=C(CC[C@]4(C)C3=CC(=O)OC4c3ccoc3)[C@@]1(C)C2=O (stereo partly drawn)	none (no result: G9a inh, BAZ2B inh, HP1b binding inh, PLK1 PBD block, JMJD2A Tudor)
Cc1cccc(N2CCN(c3ccc4cc(S(=O)(=O)N5CCCCC5)ccc4n3)CC2C)c1 (stereo not drawn)	G9a inh 25.1µM, JMJD2A Tudor inconclusive
Cc1cc(NC(=S)N(CCCN2CCOCC2)Cc2ccco2)ccc1Cl	BAZ2B inh inconclusive, JMJD2A Tudor inconclusive
Cn1c(C(=O)NCC2CCCO2)cc2c(=O)n(C)c3ccccc3c21 (stereo not drawn)	G9a inh inconclusive
O=C(Nc1ccc(C(=O)O)cc1)/C(=C\c1ccco1)NC(=O)c1ccc(Br)cc1	none (no result: G9a inh, BAZ2B inh, HP1b binding inh, VDR inh, JMJD2A Tudor)
Cc1cccnc1C1=NOC(Cc2ccccc2)C(=O)N1Cc1ccccc1F (stereo not drawn)	none (no result: G9a inh, BAZ2B inh, HP1b binding inh, VDR inh, JMJD2A Tudor)
O=C(Nc1cccs1)N1CCN(c2ncccn2)CC1	G9a inh 40µM, PLK1 PBD block inconclusive
CCOc1ccccc1NC(=O)CSc1cn(CC(=O)N2CCCCCC2)c2ccccc12	none (no result: PLK1 PBD block)
COc1ccc(-c2csc(NC(=O)CSc3n[nH]c(N)n3)n2)cc1	G9a inh 8.9µM, HP1b binding inh 79µM, PLK1 PBD block 27µM, JMJD2A Tudor 10µM
COc1ccc(Nc2ncc3c(n2)CCN(Cc2ccccc2C)C3)c(OC)c1	G9a inh inconclusive, BAZ2B inh inconclusive (no result: PLK1 PBD block)
C=CCn1c(=O)c2ccccc2n2c(SCC(=O)NC)nnc12	none
COc1ccc(NC(=S)NC(NC(=O)CCl)C(Cl)(Cl)Cl)c([N+](=O)[O-])c1 (stereo not drawn)	G9a inh 25µM, BAZ2B inh inconclusive, HP1b binding inh inconclusive, VDR inh 89µM, PLK1 PBD block 12µM, JMJD2A Tudor inconclusive
O=C(COC(=O)C1CC(O)CN1S(=O)(=O)c1ccc(Cl)cc1)c1ccccc1 (stereo not drawn)	none
CCOc1ccc(N2CC(=O)N(c3ccc(OCC)cc3)CC2=O)cc1	none (no result: G9a inh)
Cc1ccc(-c2cc(-c3ccco3)c(C#N)c(=O)[nH]2)cc1	BAZ2B inh 50.1µM, JMJD2A Tudor 79.4µM
Cc1ccc(CN(C)CC(=O)Nc2ccc3c(c2)CCC3)cc1	G9a inh inconclusive
CCOC(=O)Cc1csc(NC(=O)c2cc(OC)cc(OC)c2)n1	JMJD2A Tudor 79µM
CCN(CC)c1ccc(NC(=O)C2=CCN(S(=O)(=O)c3ccc(F)cc3)CC2)c(C)c1	G9a inh 11µM, BAZ2B inh inconclusive, JMJD2A Tudor inconclusive
Cc1c(NC(=O)/C(C#N)=C/c2ccccc2)c(=O)n(-c2ccccc2)n1C	G9a inh 71µM
COc1ccccc1NC(=O)c1c[nH]c2ccccc12	none
N#Cc1ccccc1NC(=O)CN1C(=O)NC(Cc2c[nH]c3ccccc23)C1=O (stereo not drawn)	G9a inh 10µM
CCOC(=O)N/N=C/C=C/c1ccccc1[N+](=O)[O-]	PLK1 PBD block 21.2µM, JMJD2A Tudor inconclusive
CCOC(=O)N1CCN(S(=O)(=O)c2ccc(C(=O)Nc3nnc(C4CC4)o3)cc2)CC1	BAZ2B inh 22µM, JMJD2A Tudor 50µM
C[C@@H]1CN([C@H](C)CO)C(=O)CCCn2cc(nn2)CO[C@H]1CN(C)C(=O)c1ccncc1	none (no result: G9a inh, BAZ2B inh, HP1b binding inh, VDR inh, JMJD2A Tudor)
CC(=O)c1ccc(-c2c(C3C4C=CCCC4(C)C(=O)N3Cc3ccccc3)ccc3ccccc23)cc1 (stereo not drawn)	none (no result: G9a inh, BAZ2B inh, PLK1 PBD block)
Cc1cc(C)c(C)c(S(=O)(=O)Nc2ccccc2C(=O)NN2CCOCC2)c1C	none (no result: G9a inh, BAZ2B inh)
CN(C)S(=O)(=O)c1cccc(NC(=O)COC(=O)c2cccc(S(=O)(=O)N3CCc4ccccc4C3)c2)c1	G9a inh 1.6µM, BAZ2B inh inconclusive
CS(=O)(=O)N(CC(=O)N1CCN(Cc2ccc3c(c2)OCO3)CC1)Cc1ccc(Cl)cc1	G9a inh inconclusive, BAZ2B inh 56µM
COc1cccc(C(=O)CN2CCN(S(=O)(=O)c3ccc(Cl)cc3)CC2)c1	G9a inh 10µM (no result: PLK1 PBD block)
CCN=c1scc(C)n1/N=C/c1cc(Br)c(O)c(OC)c1	G9a inh 10µM, BAZ2B inh 13µM, HP1b binding inh inconclusive, JMJD2A Tudor 79µM
O=C(CSc1nnc(C2CC2)n1Cc1ccccc1)N1CCN(S(=O)(=O)c2ccccc2)CC1	none
O=C(C[n+]1ccccc1)N/N=C/c1ccc(C(=O)O)cc1	G9a inh inconclusive, BAZ2B inh 79.4µM
O=C(NCS(=O)(=O)c1ccccc1)c1ccccc1	G9a inh 50.1µM
O=C(CCCC(=O)OCC(=O)c1cccs1)Nc1ccc(Oc2ccccc2)cc1	PLK1 PBD block 29.9µM
CCCCNC(=O)CNC(=S)N(Cc1ccccc1)Cc1cccs1	none
O=C(CN1CCN(c2ccccc2)CC1)Nc1ccccc1Cl	BAZ2B inh inconclusive
CCc1nc(SCC(=O)Nc2nnc(CC)s2)c2c(=O)n(C)c(=O)n(C)c2n1	none (no result: G9a inh)
O=C(Nc1cc(S(=O)(=O)N2CCCCC2)ccc1Cl)c1ccccc1NS(=O)(=O)c1ccc(F)cc1	PLK1 PBD block inconclusive
CCOC(=O)N1CCN(C2=C(NS(=O)(=O)c3ccc(Br)cc3)C(=O)c3ccccc3C2=O)CC1	none (no result: G9a inh, BAZ2B inh, HP1b binding inh, VDR inh, JMJD2A Tudor)
O=C(/C=C/c1ccco1)NCCCN1CCOCC1	none
Cc1[nH]c2ccccc2c1NC(=O)CN1CCN(c2cccc(C(F)(F)F)c2)CC1	G9a inh inconclusive, BAZ2B inh 50µM, JMJD2A Tudor inconclusive
N#Cc1nccnc1S(=O)(=O)c1cccs1	G9a inh 4µM, VDR inh 35µM, PLK1 PBD block 27µM
COc1ccc(C(=O)N(Cc2ccc(N(C)C)cc2)Cc2ccco2)cc1Cl	G9a inh inconclusive, BAZ2B inh 20µM, HP1b binding inh inconclusive, JMJD2A Tudor 35µM (no result: PLK1 PBD block)
O=[N+]([O-])c1ccccc1/C=C/C=N/n1c(-c2ccccc2)n[nH]c1=S	G9a inh 3.2µM, BAZ2B inh inconclusive, HP1b binding inh inconclusive, PLK1 PBD block inconclusive, JMJD2A Tudor 56µM

Screening data as filed in PubChem BioAssay.
